In PubChem BioAssay (NCI):
This is part of a sample that, as a whole, favours compounds with a hit. Of some 79,000 tested, about 15% had one in any assay. No stated cut-off is given here; in the data, active means growth inhibition above about 70%; inactive means the rest.

Assays:
[1] = NCI Yeast Anticancer Drug Screen. Data for the rad50 strain (AID 155);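 further: 0% = growth of vehicle-only cultures of the same strain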; conditions: S. cerevisiae rad50 strain growth inhibition; at 50.0 µM; stronger effect = higher value
Summary of the method: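 Compounds were tested on a yeast strain with an engineered DNA damage repair alteration; the reported value is growth inhibition normalised to vehicle treatment.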

[2] = NCI Yeast Anticancer Drug Screen. Data for the mec2-1 strain (AID 157); conditions: S. cerevisiae mec2-1 strain, at 50.0 µM, stronger effect = higher value
Summary of the method: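 Mutant yeast (mec2-1) grown with compound; growth inhibition relative to vehicle control reported.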

[3] = NCI Yeast Anticancer Drug Screen. Data for the sgs1 mgt1 strain (AID 161);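 further: 0% = growth of cultures given vehicle only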; conditions: S. cerevisiae sgs1 mgt1 strain, at 50.0 µM, stronger effect = higher value
Summary of the method: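 This yeast growth screen uses a strain with defined DNA-repair lesions; compound-treated growth is compared with vehicle-treated growth.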

[4] = NCI Yeast Anticancer Drug Screen. Data for the cln2 rad14 strain (AID 165);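 further: 0% = growth equal to vehicle treated cultures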; conditions: S. cerevisiae cln2 rad14 strain, at 50.0 µM, stronger effect = higher value
Summary of the method: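 Readout is yeast growth inhibition versus vehicle-treated controls, using a strain with cln2 and rad14 alterations exposed to compound.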

[5] = NCI Yeast Anticancer Drug Screen. Data for the bub3 strain (AID 167); conditions: S. cerevisiae bub3 mutant strain, at 50.0 µM, stronger effect = higher value
Summary of the method: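 Growth of a checkpoint-deficient yeast mutant is measured after compound exposure. Values represent inhibition relative to vehicle.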

[6] = NCI Yeast Anticancer Drug Screen. Data for the mlh1 rad18 strain (AID 175); conditions: S. cerevisiae mlh1 rad18 strain growth inhibition; at 50.0 µM; stronger effect = higher value
Summary of the method: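 Genetically defined yeast (DNA repair-deficient) exposed to compounds; growth inhibition determined relative to vehicle.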

Measured: growth inhibition

CC(C)CCC(=O)OCC(=O)c1ccc(-c2ccccc2)cc1
inactive: [1] 8.55% | [2] -13.1% | [3] 7.25% | [4] -1.45% | [5] 23.9% | [6] 9.1%

Cc1cc(C=O)c(C)[nH]1
inactive: [1] 3.9% | [2] -3.55% | [3] -2.4% | [4] -11.2% | [5] 1.55% | [6] -4.4%

COC(=O)C(=O)C(C(=O)C(N)=O)c1nc2ccc(C(=O)c3ccccc3)cc2[nH]c1=O (stereo unspecified)
inactive: [1] 0.35% | [2] 5.45% | [3] -17.2% | [4] -9.25% | [5] -19.1% | [6] 9.85%

O=[N+]([O-])c1ccc(C=Nc2ccccc2)cc1
inactive: [1] 41.1% | [2] 24.1% | [3] 30.9% | [4] 11.9% | [5] 1% | [6] 26.4%

Cc1cccc2c1C(=O)C1(Cc3ccccc3C1=O)C2 (stereo unspecified)
inactive: [1] -13.4% | [2] -6.95% | [3] -15.1% | [4] -5.15% | [5] 2.4% | [6] -3.2%

O=[N+]([O-])c1ccc(/C=N/Nc2cnnc(Cl)c2Cl)cc1
inactive: [1] -0.6% | [2] 1.75% | [3] -1.95% | [4] -33% | [5] 2.45% | [6] 1.65%

O=[N+]([O-])c1ccc(Cn2on2-c2ccccc2)cc1
inactive: [1] 8.55% | [2] 21.1% | [3] 9.1% | [4] -16.7% | [5] 24.4% | [6] -23.9%

O=[N+]([O-])c1ccc(C2=NN(c3ccccc3)C(c3ccccc3)C2)cc1 (stereo unspecified)
inactive: [1] 8% | [2] 3.1% | [3] 0.5% | [4] -5.9% | [5] 8.85% | [6] 4%

O=C1C(Cc2ccccc2)C(=O)N2c3ccccc3C=CC2N1c1ccccc1 (stereo unspecified)
inactive: [1] 13.2% | [2] 13.7% | [3] 4.6% | [4] 0.55% | [5] -10% | [6] 8.45%

OC(CSCc1ccccc1)c1ccccc1 (stereo unspecified)
inactive: [1] -17.8% | [2] 2.45% | [3] -7.95% | [4] -43% | [5] -2.2% | [6] 3.1%

O=[N+]([O-])c1cc(F)c(F)cc1F
inactive: [1] -26.9% | [2] 4.15% | [3] -21.1% | [4] -32.2% | [5] -14.6% | [6] 26.9%

O=C(O)C1CC=CCC1c1c2ccc(=O)cc-2oc2cc(O)ccc12 (stereo unspecified)
inactive: [1] 48.5% | [2] 27.8% | [3] 15.8% | [4] -5.25% | [5] 32.9% | [6] 13.6%

CN1C/C(=C\C=C\c2ccccc2)C(=O)/C(=C/C=C/c2ccccc2)C1
inactive: [1] 66.7% | [2] 16.9% | [3] 14.8% | [4] 11.8% | [5] 11.2% | [6] 0.2%

Cc1cccc(N=Nc2c(-c3ccccc3)nn(C(N)=S)c2C)c1C
inactive: [1] -19.8% | [2] -30.4% | [3] -18.4% | [4] -221% | [5] -9.95% | [6] -7.75%

O=C1c2cc(O)c(O)cc2C(=O)c2cc3c(cc21)OCO3
inactive: [1] -38.2% | [2] -5.55% | [3] 1.4% | [4] -11.6% | [5] -8.3% | [6] -15.9%

CNC(=S)SC1=NS(=O)(=O)c2ccccc2N1
inactive: [1] -9.1% | [2] -5.05% | [3] -2.75% | [4] 12.4% | [5] -9.75% | [6] 23.4%

CCC(CCC(=O)c1ccccc1)[N+](=O)[O-] (stereo unspecified)
inactive: [1] -3.65% | [2] -14.8% | [3] -5.7% | [4] -8.5% | [5] 13.8% | [6] 7.2%

Cn1nnnc1CCO
inactive: [1] -9.45% | [2] 7.05% | [3] -13.4% | [4] -0.55% | [5] 2.9% | [6] -8.55%

COc1ccc(NS(=O)c2ccc(Cl)cc2)cc1 (stereo unspecified)
inactive: [1] 13% | [2] 12.8% | [3] 28.3% | [4] 8.65% | [5] 11.4% | [6] 13.9%

COc1cc2c(cc1OC)C(N)CC2=O (stereo unspecified)
inactive: [1] 3.15% | [2] 1.4% | [3] -7.25% | [4] 3.65% | [5] 0.5% | [6] -75.3%

CC(=O)Nc1ccc(C(N)=S)cc1
inactive: [1] 11.8% | [2] 7.5% | [3] 3.25% | [4] 5.4% | [5] 10.5% | [6] 4.1%

OC1c2cc(Br)ccc2-c2c(F)cc(Br)cc21 (stereo unspecified)
inactive: [1] 4.9% | [2] -6.75% | [3] -5.3% | [4] 4.65% | [5] 1.9% | [6] -10.9%

CCOC(=O)CC1(C)c2nc(NC(C)=O)sc2Cc2sc(NC(C)=O)nc21
inactive: [1] -2.2% | [2] -8.9% | [3] 0.8% | [4] -26.6% | [5] -2.4% | [6] -15.5%

c1ccc(N(c2ccccc2)C(c2ccccc2)(c2ccccc2)c2ccccc2)cc1
inactive: [1] 12.6% | [2] -2.65% | [3] 1.1% | [4] -36.3% | [5] -0.85% | [6] 7.85%

CC(Cc1ccccc1)c1ccccc1 (stereo unspecified)
inactive: [1] 15.9% | [2] 16.2% | [3] 10.7% | [4] 3.35% | [5] -0.05% | [6] 2.1%

CC1(CCC(=O)c2ccc3c(c2)OCO3)OCCO1
inactive: [1] 31.8% | [2] 8.95% | [3] 23.4% | [4] 14% | [5] 24.6% | [6] 26.9%

NNC(=O)NN1C(=O)c2cc(S(=O)(=O)O)cc3c(N)c(S(=O)(=O)O)cc(c23)C1=O
inactive: [1] 35.2% | [2] -3.05% | [3] 14.6% | [4] 6.35% | [5] -5.45% | [6] 10.3%

O=C(/C=C/c1ccccc1)SCc1ccccc1
inactive: [1] -2.9% | [2] 14% | [3] 11.2% | [4] -2.1% | [5] -4.75% | [6] 2.35%

Cn1c(=O)c2[nH]c(C3CC(=O)CC(c4nc5c([nH]4)c(=O)n(C)c(=O)n5C)N3)nc2n(C)c1=O (stereo unspecified)
inactive: [1] -1.75% | [2] 5.1% | [3] -14.4% | [4] 1.8% | [5] -27.4% | [6] 7.15%

C=CCn1c(=O)n(CC=C)c(=O)n(CC=C)c1=O
inactive: [1] 7.4% | [2] 14.3% | [3] -5.35% | [4] -26.6% | [5] -10.3% | [6] -10.8%

CC(C)CCCC(C)[C@H]1CCC2[C@@H]3CCC4Cc5nc6c(nc5C[C@]4(C)C3CC[C@@]21C)CC1CC[C@@H]2C(C[C@@H](O)[C@@]3(C)C2C[C@@H]2OC4(CCC(C)CO4)C(C)[C@@H]23)[C@@]1(C)C6 (stereo partly specified)
inactive: [1] -19.6% | [2] 1.65% | [3] -21.8% | [4] -15% | [5] -10.9% | [6] -8.65%

CNC(=O)n1c(N)nc(-c2ccccc2)c1-c1ccccc1
inactive: [1] 14.3% | [2] 4.55% | [3] 18.4% | [4] 1.7% | [5] -22.1% | [6] -46.9%

O=C(CNC(=O)C(CSC(c1ccccc1)(c1ccccc1)c1ccccc1)NC(=O)OCc1ccccc1)OCc1ccccc1[N+](=O)[O-] (stereo unspecified)
inactive: [1] 4.9% | [2] 8.85% | [3] -4.15% | [4] -7.95% | [5] -7.05% | [6] 20.1%

CCCCCCC(/C=C/c1ccc(Cl)c(Cl)c1)=N\Nc1ccccc1
inactive: [1] 3.55% | [2] -15.9% | [3] 14.8% | [4] -19.7% | [5] -4.3% | [6] -12.3%

Cc1ccc(NC(=O)N2CC2(C)C)cc1NC(=O)N1CC1(C)C
inactive: [1] 0.2% | [2] 0.55% | [3] 2.8% | [4] -1.6% | [5] 1.2% | [6] 4.9%

Nc1ncnc2c1ccn2Cc1c(Cl)cccc1Cl
inactive: [1] 2.05% | [2] -0.2% | [3] 7.1% | [4] -2.75% | [5] 23.9% | [6] 5.4%
